Source: PubChem BioAssay (EPA / NIEHS)
Active and inactive are the calls of the source. The calls were made as follows: active = hit-call score of the fitted dose curve at least 0.9, where 1 is the maximum; inactive = score below 0.9.

Tests used:
Details in all cases: mRNA level, 48 h; actives raise or lower the signal
[1] = read-out: ATP-citrate lyase (ACLY), ACLY (gene 47); assay: LTEA_HepaRG_ACLY: Life Technologies and Expression Analysis (LTEA) Assay for ATP-citrate lyase (ACLY) using HepaRG (AID 2283466)
Summary of the method: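 Differentiated HepaRG cells exposed 48 h in serum-free induction medium to eight half-log concentrations up to 100 uM in 0.5% DMSO, duplicates. Transcript measured by Fluidigm TaqMan qRT-PCR, normalized to ACTB, GAPDH, POLR2A; bidirectional fit versus DMSO.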

[2] = read-out: Peroxisomal acyl-coenzyme A oxidase 1 (ACOX1) gene, ACOX1 (gene 51); assay: LTEA_HepaRG_ACOX1: Life Technologies and Expression Analysis (LTEA) Assay for Peroxisomal acyl-coenzyme A oxidase 1 (ACOX1) gene using HepaRG (AID 2283467)
Summary of the method: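 HepaRG cells, plated 48 h then switched to serum-free induction medium, were exposed in duplicate for 48 h to 8-point half-log concentrations up to 100 uM in 0.5% DMSO. ACOX1 mRNA was measured by qRT-PCR, normalized to ACTB/GAPDH/POLR2A, and fitted bidirectionally versus DMSO.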

[3] = read-out: Alkaline Phosphatase, Placental (ALPP) gene, ALPP (gene 250); assay: LTEA_HepaRG_ALPP: Life Technologies and Expression Analysis (LTEA) Assay for Alkaline Phosphatase, Placental (ALPP) gene using HepaRG (AID 2283468)
Summary of the method: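 Differentiated human HepaRG cells were plated and cultured 48 h, then exposed in duplicate for 48 h in serum-free induction medium to eight half-log concentrations from 100 uM in 0.5% DMSO. ALPP mRNA was measured by TaqMan qRT-PCR, normalized to ACTB, GAPDH, POLR2A.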

[4] = read-out: Bcl-2 (BAD) gene, BAD (gene 572); assay: LTEA_HepaRG_BAD: Life Technologies and Expression Analysis (LTEA) Assay for Bcl-2 (BAD) gene using HepaRG (AID 2283469)
Summary of the method: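 Differentiated HepaRG cells were exposed in duplicate in 0.5% DMSO for 48 h to eight-point half-log concentrations up to 100 uM. BAD mRNA was measured by Fluidigm TaqMan qRT-PCR, normalized to ACTB, GAPDH and POLR2A, and fitted bidirectionally against DMSO.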

[5] = read-out: Bcl-2 (BAX) gene, BAX (gene 581); assay: LTEA_HepaRG_BAX: Life Technologies and Expression Analysis (LTEA) Assay for Bcl-2 (BAX) gene using HepaRG (AID 2283470)
Summary of the method: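 HepaRG (human liver), 48 h exposure, duplicate wells. 8-pt curve, half-log from 100 uM, 0.5% DMSO. BAX transcript by TaqMan qRT-PCR; ACTB/GAPDH/POLR2A normalization; gain or loss vs DMSO baseline.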

[6] = read-out: adenosine kinase (ADK) gene, ADK (gene 132); assay: LTEA_HepaRG_ADK: Life Technologies and Expression Analysis (LTEA) Assay for adenosine kinase (ADK) gene using HepaRG (AID 2283471)
Summary of the method: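 ADK expression quantified by qRT-PCR, normalised to three housekeeping genes, after 48 h exposure of HepaRG cells to eight concentrations (top 100 uM, half-log steps, duplicate, 0.5% DMSO). Up- or down-regulation fitted relative to vehicle.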

[7] = read-out: Alpha-fetoprotein (AFP) gene, AFP (gene 174); assay: LTEA_HepaRG_AFP: Life Technologies and Expression Analysis (LTEA) Assay for Alpha-fetoprotein (AFP) gene using HepaRG (AID 2283472)
Summary of the method: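 HepaRG, single lot; 48 h post-plating -> serum-free induction medium; cpd 8-pt, 100 uM top, half-log, 0.5% DMSO, duplicate, 48 h. RNA -> qRT-PCR AFP, norm ACTB/GAPDH/POLR2A. Bidirectional fit vs DMSO.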

[8] = read-out: Apolipoprotein A-V (APOA5) gene, APOA5 (gene 116519); assay: LTEA_HepaRG_APOA5: Life Technologies and Expression Analysis (LTEA) Assay for Apolipoprotein A-V (APOA5) gene using HepaRG (AID 2283474)
Summary of the method: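 Differentiated human HepaRG cells were exposed in duplicate for 48 h to eight half-log concentrations from 100 uM in 0.5% DMSO. APOA5 mRNA was quantified by TaqMan qRT-PCR, normalized to ACTB, GAPDH and POLR2A, and fitted bidirectionally against DMSO.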

[9] = read-out: Apoptosis regulator Bcl-2 (Homo sapiens) (UniProt P10415); assay: LTEA_HepaRG_BCL2: Life Technologies and Expression Analysis (LTEA) Assay for Bcl-2 gene using HepaRG (AID 2283475)
Summary of the method: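 HepaRG, plated 48 h then switched to serum-free induction medium; dosed 48 h, 8 conc. (max 100 uM, half-log steps), duplicate, 0.5% DMSO. Lysis in RLT, RNA isolated, TaqMan qRT-PCR for BCL2; ACTB/GAPDH/POLR2A normalisation; bidirectional fit vs DMSO.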

Caspase-3 (Homo sapiens) = Caspase-3 (Homo sapiens) (UniProt P42574); assay: LTEA_HepaRG_CASP3: Life Technologies and Expression Analysis (LTEA) Assay for cysteine-aspartic acid protease (CASP3) using HepaRG (AID 2283477)
Summary of the method: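 Differentiated human HepaRG cells in serum-free induction medium were exposed 48 h to 8-point half-log concentrations from 100 uM (0.5% DMSO vehicle). CASP3 mRNA was measured by qRT-PCR, normalised to ACTB, GAPDH and POLR2A, with bidirectional fitting against DMSO.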

[10] = read-out: Cytochrome P450 (CYP24A1), CYP24A1 (gene 1591); assay: LTEA_HepaRG_CYP24A1: Life Technologies and Expression Analysis (LTEA) Assay for Cytochrome P450 (CYP24A1) using HepaRG (AID 2283478)
Summary of the method: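 Differentiated HepaRG cells, pre-cultured 48 h, were exposed in duplicate for 48 h in serum-free induction medium to 8 half-log concentrations (top 100 uM, 0.5% DMSO). CYP24A1 mRNA was quantified by TaqMan qRT-PCR, normalized to ACTB/GAPDH/POLR2A, fitted bidirectionally versus DMSO.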

[11] = read-out: Cytochrome P450 (CYP1A2), CYP1A2 (gene 1544); assay: LTEA_HepaRG_CYP1A2: Life Technologies and Expression Analysis (LTEA) Assay for Cytochrome P450 (CYP1A2) using HepaRG (AID 2283479)
Summary of the method: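 Differentiated human HepaRG cells in serum-free induction medium were exposed in duplicate for 48 h to 8-point half-log concentrations up to 100 uM in 0.5% DMSO. CYP1A2 mRNA measured by qRT-PCR, normalized to ACTB, GAPDH, POLR2A; bidirectional fit vs DMSO.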

[12] = read-out: cysteine-aspartic acid protease (CASP8), CASP8 (gene 841); assay: LTEA_HepaRG_CASP8: Life Technologies and Expression Analysis (LTEA) Assay for cysteine-aspartic acid protease (CASP8) using HepaRG (AID 2283480)
Summary of the method: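 Differentiated HepaRG cells in serum-free induction medium, 48 h exposure, eight-point half-log series from 100 uM in 0.5% DMSO, duplicates. CASP8 mRNA by qRT-PCR, normalized to ACTB, GAPDH, POLR2A; bidirectional fit versus DMSO.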

[13] = read-out: Cytochrome P450 (CYP2B6), CYP2B6 (gene 1555); assay: LTEA_HepaRG_CYP2B6: Life Technologies and Expression Analysis (LTEA) Assay for Cytochrome P450 (CYP2B6) using HepaRG (AID 2283481)
Summary of the method: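 Differentiated HepaRG cells, serum-free induction medium, exposed 48 h in duplicate to 8-point half-log concentrations from 100 uM in 0.5% DMSO. CYP2B6 mRNA by qRT-PCR, normalized to ACTB, GAPDH, POLR2A; bidirectional fit versus DMSO.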

[14] = read-out: Cytochrome P450 2C19 (Homo sapiens) (UniProt P33261); assay: LTEA_HepaRG_CYP2C19: Life Technologies and Expression Analysis (LTEA) Assay for CYP2C19 using HepaRG (AID 2283482)
Summary of the method: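 Differentiated human HepaRG cells were exposed for 48 h in serum-free induction medium to 8 concentrations (top 100 uM, half-log steps, 0.5% DMSO). CYP2C19 mRNA was measured by qRT-PCR, normalized to ACTB/GAPDH/POLR2A, and fitted bidirectionally against DMSO.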

CYP2C8 (gene 1558) = assay: LTEA_HepaRG_CYP2C8: Life Technologies and Expression Analysis (LTEA) Assay for CYP2C8 using HepaRG (AID 2283483)
Summary of the method: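 Differentiated HepaRG cells in serum-free induction medium exposed 48 h in duplicate to 8 half-log concentrations from 100 uM in 0.5% DMSO. CYP2C8 mRNA by qRT-PCR normalized to ACTB, GAPDH, POLR2A; bidirectional fit versus DMSO.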

CYP2C9 (gene 1559) = assay: LTEA_HepaRG_CYP2C9: Life Technologies and Expression Analysis (LTEA) Assay for CYP2C9 using HepaRG (AID 2283484)
Summary of the method: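 Differentiated human HepaRG cells in serum-free induction medium were exposed 48 h to chemicals in 8-point half-log series from 100 uM (0.5% DMSO), in duplicate. CYP2C9 mRNA was measured by qRT-PCR, normalized to ACTB/GAPDH/POLR2A, with bidirectional fitting versus DMSO.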

CYP2E1 (gene 1571) = assay: LTEA_HepaRG_CYP2E1: Life Technologies and Expression Analysis (LTEA) Assay for CYP2E1 using HepaRG (AID 2283485)
Summary of the method: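 Human liver line HepaRG, plated 48 h, then serum-free induction medium + chemical x 48 h; 8-pt CRC from 100 uM, half-log, 0.5% DMSO, n=2. Readout: CYP2E1 mRNA qRT-PCR vs ACTB/GAPDH/POLR2A; bidirectional fit vs DMSO.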

BCL2L11 (gene 10018) = assay: LTEA_HepaRG_BCL2L11: Life Technologies and Expression Analysis (LTEA) Assay for Bcl-2 (BCL2L11) gene using HepaRG (AID 2283473)
Summary of the method: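 Differentiated human HepaRG cells in serum-free induction medium were exposed in duplicate for 48 h to eight concentrations (top 100 uM, half-log steps, 0.5% DMSO). BCL2L11 mRNA was quantified by TaqMan qRT-PCR, normalized to ACTB/GAPDH/POLR2A, bidirectional fit versus DMSO.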

[15] = read-out: Bcl-2 (BID) gene, BID (gene 637); assay: LTEA_HepaRG_BID: Life Technologies and Expression Analysis (LTEA) Assay for Bcl-2 (BID) gene using HepaRG (AID 2283476)
Summary of the method: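 Transcript levels of BID, measured by qRT-PCR and normalized to three housekeeping genes, were fitted bidirectionally against DMSO controls. Cells were HepaRG, dosed 48 h at up to 100 uM.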

Measured: AC50

Chain of Caspase-3 (Homo sapiens) (P42574 whole entry, looked up): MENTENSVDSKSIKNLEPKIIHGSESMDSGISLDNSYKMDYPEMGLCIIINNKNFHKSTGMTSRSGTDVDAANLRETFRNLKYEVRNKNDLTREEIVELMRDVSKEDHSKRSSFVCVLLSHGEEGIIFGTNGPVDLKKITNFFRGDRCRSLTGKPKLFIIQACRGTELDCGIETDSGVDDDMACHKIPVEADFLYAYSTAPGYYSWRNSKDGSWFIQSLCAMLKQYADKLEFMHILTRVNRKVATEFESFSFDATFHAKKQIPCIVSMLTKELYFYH
Chain of Cytochrome P450 2C19 (Homo sapiens) (P33261 whole entry, looked up): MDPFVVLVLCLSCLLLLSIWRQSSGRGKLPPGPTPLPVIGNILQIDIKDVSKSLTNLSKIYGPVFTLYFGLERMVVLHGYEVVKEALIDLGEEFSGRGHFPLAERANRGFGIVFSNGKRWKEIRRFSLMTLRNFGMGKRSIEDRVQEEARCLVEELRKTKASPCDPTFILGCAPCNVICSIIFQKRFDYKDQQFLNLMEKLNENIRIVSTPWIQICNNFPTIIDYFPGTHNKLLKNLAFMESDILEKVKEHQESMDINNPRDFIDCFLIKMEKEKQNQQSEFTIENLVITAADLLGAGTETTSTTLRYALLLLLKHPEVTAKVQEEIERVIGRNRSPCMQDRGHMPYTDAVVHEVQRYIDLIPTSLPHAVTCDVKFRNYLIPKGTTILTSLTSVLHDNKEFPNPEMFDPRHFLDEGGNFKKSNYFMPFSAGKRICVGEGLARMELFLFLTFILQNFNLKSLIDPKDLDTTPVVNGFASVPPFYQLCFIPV
Chain of Apoptosis regulator Bcl-2 (Homo sapiens) (P10415 whole entry, looked up): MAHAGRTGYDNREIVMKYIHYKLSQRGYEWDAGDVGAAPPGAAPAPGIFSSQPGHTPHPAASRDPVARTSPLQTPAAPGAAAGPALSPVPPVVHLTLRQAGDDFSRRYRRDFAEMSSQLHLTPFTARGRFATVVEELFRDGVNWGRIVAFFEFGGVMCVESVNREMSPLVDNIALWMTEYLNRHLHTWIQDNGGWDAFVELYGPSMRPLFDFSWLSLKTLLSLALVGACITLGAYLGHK

COP(=S)(OC)Oc1ccc([N+](=O)[O-])c(C)c1
inactive: [1] | [2] | [3] | [4] | [5] | [6] | [7] | [8] | [9] | Caspase-3 (Homo sapiens) | [12] | [14] | CYP2C8 (gene 1558) | CYP2C9 (gene 1559) | CYP2E1 (gene 1571)
active: [10] 0.00316 µM | [11] 50 µM | [13] 4.75 µM

Cc1cc(C)nc(Nc2ccccc2)n1
active: [13] 6.39 µM
inactive: [1] | [2] | [3] | [4] | [5] | [6] | [7] | BCL2L11 (gene 10018) | [8] | [9] | Caspase-3 (Homo sapiens) | [12] | [14] | CYP2C8 (gene 1558) | CYP2C9 (gene 1559) | CYP2E1 (gene 1571)

CCCC(=NOCC)C1=C(O)CC(CC(C)SCC)CC1=O (stereo unspecified)
active: [13] 46.2 µM | [14] 29.6 µM | CYP2E1 (gene 1571) 50.2 µM
inactive: [1] | [2] | [3] | [4] | [5] | [6] | [7] | BCL2L11 (gene 10018) | [8] | [9] | Caspase-3 (Homo sapiens) | [10] | [11] | [12] | CYP2C8 (gene 1558) | CYP2C9 (gene 1559)

COP(=O)(OC)O/C(C)=C/C(=O)N(C)C
inactive: [1] | [2] | [3] | [4] | [5] | [6] | [7] | [8] | [9] | [15] | Caspase-3 (Homo sapiens) | [10] | [11] | [12] | [14] | CYP2C8 (gene 1558) | CYP2C9 (gene 1559) | CYP2E1 (gene 1571)

N#CN=C1SCCN1Cc1ccc(Cl)nc1
inactive: [1] | [2] | [3] | [4] | [5] | [6] | [7] | BCL2L11 (gene 10018) | [8] | [9] | [15] | Caspase-3 (Homo sapiens) | [12] | CYP2C8 (gene 1558) | CYP2C9 (gene 1559) | CYP2E1 (gene 1571)
active: [14] 34.1 µM

CCCCC(O)(Cn1cncn1)c1ccc(Cl)cc1Cl (stereo unspecified)
inactive: [4] | [6] | Caspase-3 (Homo sapiens) | [10] | [12]
active: [1] 12.3 µM | [2] 69.4 µM | [3] 73.3 µM | [5] 74.6 µM | [7] 68.4 µM | [8] 65.6 µM | [9] 59.5 µM | [11] 87.4 µM | [14] 83.2 µM | CYP2C8 (gene 1558) 78.5 µM | CYP2C9 (gene 1559) 73.8 µM | CYP2E1 (gene 1571) 46.4 µM
